The results in this text go back to the supplement of paper PMC10338343.

± gives the standard deviation.
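Further: 1 nM active piRISC with 0.1 nM target library at 33 °C single turnover.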

The assay has as its system MILI (PIWIL2) piRISC loaded with L1MC piRNA (26 nt). Description: pre-steady-state target cleavage rate (min^-1); guide: L1MC piRNA 5'p-UAACUAAAUACUAUGCAAGCUGUAGG; MIWI and MILI are mouse PIWI proteins and EfPiwi is from a freshwater sponge; tags in brackets are library labels; higher = faster piRNA-guided slicing of the target. The settings on record: auxiliary factor: 500 nM mouse GTSF1. In short, it runs like this:
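Cleave-'n-Seq measured uncleaved targets by sequencing after a transcribed, DNA-blocked target RNA library […] was mixed with 1 nM active affinity-purified piRISC holding one synthetic guide, with or without 500 nM GTSF1 partner protein, at 33 °C in HEPES–potassium acetate buffer for 0–8 or 0–960 min. Counts were normalised to depth and to weakly complementary targets, three trials were pooled, and k3 was capped at 0.0001 min^-1. A burst-and-steady-state fit gave the pre-steady-state cleavage rate.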
On to UCCUGGUACAGCUAGCAUAGUAUUUACAAA, for which the “pre-steady-state target cleavage rate” value was found to be 0.0365 ± 0.012. As for UCCUGGAUGUCCUUCCUUAGUAUUUAGUUA, the “pre-steady-state target cleavage rate” value was 0.00908 ± 0.0046. The result for UCCUGGUACUGCUUGCAUAGUAUUAAGUUA reads 0.15 ± 0.035. The result for UCCUGGAACACCUUGCAUAGUAUUUUCAAA reads 0.0441 ± 0.015; that for UCCUGGAACAGCUUGCAAACUAUUUAGUUA, 0.0282 ± 0.0064. For UCCUGGAUGACCUUCCAUAGUAUUUAGUUA, the “pre-steady-state target cleavage rate” value amounted to 0.024 ± 0.0096. The result for UCCUGGAUGUCCUUGCUUAGAAUUUAGUUA reads 0.00442 ± 0.004; that for UCCUGGAUGUGCUUGCAUAGUAUAAAGUAA, 0.0114 ± 0.0059; that for UCCUGGAUGUGCUUGCAUAGUAUUUAGUGA, 0.11 ± 0.017. Regarding UCCUCCUACAGCUUCGAUAGUAUUUAGAAA, the “pre-steady-state target cleavage rate” value is 0.0982 ± 0.019. The result for UCCUGGAACAGCUUGCAUAGUAUUUACUAA reads 0.0459 ± 0.013; that for UCCUGGAUGUCCUUGCUUAGUAUUAAGUUA, 0.0115 ± 0.0047; that for UCCUGGAUCAGCUUGCAUAGAUUUUAGUAA, 0.0227 ± 0.0073. The result for UCCUGGAACAGCUUGCAUAGAAUUUACUUA reads 0.0289 ± 0.011.

In the case of UCCUGGUUCAGCUUCCAUAGUAUUUAGUUA, the “pre-steady-state target cleavage rate” value was determined as 0.0301 ± 0.012.

UCCUGGUACAGCUUGCUUAGUAUUUACUUA: the “pre-steady-state target cleavage rate” value was determined as 0.191 ± 0.038. The result for UCCUGGUACAGCUUGCAUACUAUUUUGUUA reads 0.0288 ± 0.011; that for UCCUGGAUGUCGAAGACAUAGUAUUUAGUUA, 0.0117 ± 0.0056. For UCCUGCUACACCUUGCAUAGUAUUUACAAA, the “pre-steady-state target cleavage rate” value was found to be 0.144 ± 0.039. The result for UCCUGGAUGAGCAUGCAUAGUAUUUACAAA reads 0.0679 ± 0.018.

As to UCCUGGAUCAGCUUGGAUAGAAUUUAGUUA, the “pre-steady-state target cleavage rate” value came to 0.0242 ± 0.0065. The result for UCCUGGAACAGCUUGCAUAGUAUUUAGGUA reads 0.0622 ± 0.017; that for UCCUGGAUCAGCUUGCAUAGGAUUUAGUUA, 0.0049 ± 0.0037. The result for UCCUGCUACACCUUGCAUAGUAUAUAGUUA reads 0.18 ± 0.037. The result for UCCUGGUUGUGCUUGCAUAGUAUUUUCAAA reads 0.00513 ± 0.005. Consider UCCUGGAACAGCUUGCAUACUAUUUAGAAA, for which the “pre-steady-state target cleavage rate” value came out at 0.0271 ± 0.011. For UCCUGGAUGUCGAUCCAUAGUAUUUAGUUA, the “pre-steady-state target cleavage rate” value was 0.00686 ± 0.0039.

With UCCUGCUACAGCUUGCAUAGUAAAAACAAA, the “pre-steady-state target cleavage rate” value was determined as 0.0234 ± 0.01. The result for UCCUGGAACAGCUUGCAUAGUAAAUAGUAA reads 0.143 ± 0.035. The result for UCCUGGAUGAGCUUGCAAAGUUUUUAGUUA reads 0.00724 ± 0.004.

For UCCUGGAUGUGCUUGCUUAGUAUUUUGUUA, the “pre-steady-state target cleavage rate” value turned out to be 0.0645 ± 0.017. As to UCCUGGAUGUCGAACCUAUAGUAUUUAGUUA, the “pre-steady-state target cleavage rate” value is 0.00362 ± 0.0029. The result for UCCUGCUACACGAUGCAUAGUAUUUACAAA reads 0.0504 ± 0.02; that for UCCUGGAUCAGCUUGGAUAGUAUUUACUUA, 0.107 ± 0.026. The result for UCCUGGAAGUCCUUGCAUAGUAUUUACAAA reads 0.0598 ± 0.018; that for UCCUGGAACUGCUUGCAUAGUAUUUUCAAA, 0.0118 ± 0.0046. Consider UCCUGGUUCAGCUUGCAUAGUAUUUACAAA, for which the “pre-steady-state target cleavage rate” value amounted to 0.0698 ± 0.021.
